TDP1 cell CPT: qHTS for Inhibitors of human tyrosyl-DNA phosphodiesterase 1 (TDP1): qHTS in cells in presence of CPT; chicken DT40 Tdp1-/-;hTDP1 cells + 20 nM CPT, ATP luminescence, 48 h; Potency, µM (highest dose often 46.2 µM), for inactives: at the top dose activity change, negative = growth inhibition, usual class: inhibitors; 420,000 compounds, 12% hits; further: potency means the concentration at half of the fitted maximal effect; nearly all actives have a fitted effect of over 55% in size
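Chicken DT40 Tdp1-/- cells stably complemented with human TDP1 were seeded at 400 cells/well in medium containing 20 nM camptothecin, exposed to pin-transferred compounds, and grown at 37 °C for at least 48 hr. Viability was read as ATP luminescence.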
IL1B secr inh: qHTS for Inhibitors of Inflammasome Signaling: IL-1-beta AlphaLISA Primary Screen; 360,000 compounds, 4.7% hits; THP-1 LPS/ATP IL-1B secretion, AlphaLISA, 16 h; hits give low values; activity change, % at 57.5 µM; in the data active means activity change below about -50%; inconclusive means mostly about -30% to -49%
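Secreted IL-1B measured by AlphaLISA bead assay after 16 h compound exposure of THP-1 cells; compounds (final up to 57.5 uM) added 1 h before LPS (250 ng/mL) and ATP (1.25 mM) stimulation; lower signal means less secretion.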
RORgamma inh: qHTS for inhibitors of ROR gamma transcriptional activity. AID 2551, 2010. Nuclear receptor ROR-gamma (Mus musculus), P51450. 310,000 compounds, 5.4% hits. Drosophila S2 Gal4-RORgamma UAS-luciferase reporter, 20 h. Potency, µM (titrated, usually from 53.6 µM), for the others: at the top dose activity change, negative = inhibition, actives largely listed as inhibitors; further: potency means the concentration at half of the fitted maximal effect; nearly all actives have a fitted effect of over 60% in size
Target sequence (P51450 whole entry, looked up, the tested form may be a part): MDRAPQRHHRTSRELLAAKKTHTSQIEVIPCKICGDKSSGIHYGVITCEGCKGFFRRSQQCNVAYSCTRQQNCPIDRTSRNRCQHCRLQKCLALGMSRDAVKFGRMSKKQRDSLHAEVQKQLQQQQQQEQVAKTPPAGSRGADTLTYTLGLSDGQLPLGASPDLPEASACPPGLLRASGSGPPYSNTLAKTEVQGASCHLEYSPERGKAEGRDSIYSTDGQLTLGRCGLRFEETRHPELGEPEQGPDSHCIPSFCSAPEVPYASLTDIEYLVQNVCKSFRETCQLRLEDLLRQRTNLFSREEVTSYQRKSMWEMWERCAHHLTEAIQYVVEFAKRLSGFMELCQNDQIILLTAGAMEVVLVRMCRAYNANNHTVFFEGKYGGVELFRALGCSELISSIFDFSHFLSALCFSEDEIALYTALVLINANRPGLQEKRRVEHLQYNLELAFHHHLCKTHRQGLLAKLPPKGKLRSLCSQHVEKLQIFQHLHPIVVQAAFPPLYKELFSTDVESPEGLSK
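Schneider cells (Drosophila), stable Gal4 DBD–ROR gamma + UAS-luc; 1 hr cmpd preincubation; Cu2+ induction 700 uM final; 20 hr ambient; luminescence.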
LDHA inh: qHTS assay for inhibitors of human lactate dehydrogenase | activity change, % (values are at about 110 or 230 µM) | AID 1347041, 2019 | L-lactate dehydrogenase A chain (Homo sapiens), P00338 | 480,000 compounds, 0.15% hits | purified LDHA, NADH/diaphorase-resazurin fluorescence; hits give low values; in the data active means activity change below about -30%; inconclusive means mostly about -25% to -30%;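 further: plate controls were DMSO wells for no effect and wells without enzyme for full effect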
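LDH5 2 nM; NADH 0.06 mM, pyruvate 0.2 mM; 200 mM Tris pH 7.4, EDTA, Tween-20; 5 min RT. Detection: diaphorase 0.133 mg/mL + resazurin 37 µM, fluorescence ex540/em590 at 0 and 20 min; normalized to enzyme-free and DMSO wells.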
DT40 TDP1 no CPT: qHTS for Inhibitors of human tyrosyl-DNA phosphodiesterase 1 (TDP1): qHTS in cells in absence of CPT | DT40 Tdp1-/- hTDP1 cells, no CPT, ATP luminescence, 48 h | Potency, µM (top dose mostly 46.2 µM), without a hit: at the highest dose activity change, negative = growth inhibition, hits mostly inhibitors | 420,000 compounds, 15% hits | AID 686978, 2013; further: potency means the concentration at half of the fitted maximal effect; nearly all actives have a fitted effect of over 55% in size
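Seeded 400 DT40-hTDP1 cells/well (vehicle DMSO, no 20 nM CPT); pinned compounds; ≥48 hr at 37 °C; CellTiter-Glo luminescence as viability measure.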
Gal4-VP16 FLuc: VP16 counterscreen qHTS for inhibitors of ROR gamma transcriptional activity. 310,000 compounds, 3.5% hits. Drosophila S2 Gal4-VP16 UAS-luciferase, luminescence, 20 h. Potency, µM (top dose mostly 53.6 µM), for the others: at the highest dose activity, negative = inhibition, hits mostly inhibitors;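 further: Gal4-VP16 expression switched on by copper sulfate through the metallothionein promoter; potency means the concentration at half of the fitted maximal effect; nearly all actives have a fitted effect of over 50% in size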
Numbers without * were called inactive; ? = inconclusive; · = no result given; ! = a repeat was not active. Hits are enriched below; roughly 18% of the tested compounds scored in any of these assays. Unless noted, the call rests on the fitted dose curve; in most records, active means well fitted curve in the direction sought with a large enough effect; inconclusive means small, poorly fitted or top-dose-only effect, or another doubt; inactive means no such curve, though single readings can be large; an effect the other way counts as inactive or inconclusive. Unless noted, on the % scale 0 is the no-effect control and ±100 the full control effect.

SMILES	TDP1 cell CPT	IL1B secr inh	RORgamma inh	LDHA inh	DT40 TDP1 no CPT	Gal4-VP16 FLuc
C[C@@H]1CN([C@@H](C)CO)C(=O)c2cc(NC(=O)Nc3ccccc3)ccc2O[C@@H](C)CCCCO[C@H]1CN(C)C(=O)Nc1ccc(C(F)(F)F)cc1	?	?	·	-1	?	·
Oc1ccc(CNc2ccccc2Br)c2cccnc12	·	·	·	23	·	·
Cn1ccc2c(OCC(=O)Nc3ccc(OC(F)(F)F)cc3)cccc2c1=O	12µM*	·	·	-1	7.3µM*	·
CC(C)CCNC(=O)NC(=O)CSc1nc2ccccc2c(=O)n1C1CC1	·	·	·	-19	·	·
Cc1cccc(Cc2cnc(NC(=O)c3ccc(C)o3)s2)c1	?	-13	10µM*	-3	?	?
O=C(CCS(=O)(=O)c1ccc(Cl)cc1)NCCN1C(=O)S/C(=C\c2ccccc2F)C1=O	?	0	?	2	16µM*	?
Cc1nc2ccccc2c(C)c1CC(=O)NCc1ccc(OCC(F)(F)F)cc1	·	·	·	-1	·	·
CCN(CC)c1ccc(C(=S)N2CCN(c3ccccc3)CC2)cc1	?	-24	13µM*	-10	?	?
CCOc1ccc(NC(=O)c2cnn3c(C(F)F)cc(-c4ccc(C)cc4)nc23)cc1	4%	·	·	-10	6%	·
Cc1c(NC(=O)C(C)C)cccc1-c1nc2cc(Cl)ccc2o1	·	·	·	-7	·	·
Oc1c(CN2CCCC(C(F)(F)F)C2)cc(Cl)c2ccccc12 (stereo unspecified)	18µM*	-25	-20%	30	?	2%
Cn1cc(C(C(=O)O)N2CCC(Cc3ccccc3)CC2)c2ccc(C(=O)O)cc21 (stereo unspecified)	·	·	·	8	·	·
Nc1nonc1N/N=C\c1ccccc1	4%	0	14%	-7	-23%	-2%
O=C1CCCN1CC(=O)N1CCCC(c2nc3ccccc3o2)C1 (stereo unspecified)	·	·	·	2	·	·
O=C(Nc1ccccc1-n1cncn1)C1CCCCC1	·	·	·	2	·	·
COc1cc(O)c(C(CCN2CCCC(C)C2)c2ccc3c(c2)OCO3)c(OC)c1 (stereo unspecified)	16µM*	0	3%	11	16µM*	2%
CCNC(=S)Nc1c(F)cccc1F	·	·	·	-1	·	·
CN(C)c1ccc(/C=N/NC(=O)CNC(=O)/C=C/c2ccco2)cc1	-23%	0	?	-6	?	19%
O=C(/C=C1\C(=O)Nc2ccccc21)/C=C1\C(=O)Nc2ccccc21	1.5µM*	-2	13µM*	4	1.8µM*	10µM*
Cc1ccc(CN2CCCC2)cc1	·	·	·	0	·	·
COc1ccc(C(C(=O)NCc2ccccc2)n2c(=O)c(-c3cc4ccccc4[nH]3)nc3ccccc32)cc1 (stereo unspecified)	?	7	·	-4	?	·
O=C(O)CCc1oc2cc(O)ccc2c(=O)c1-c1nc2ccccc2[nH]1	·	·	·	-6	·	·
Cc1ccc(C2c3[nH]c4ccccc4c3C[C@H]3C(=O)N(c4ccccc4C(=O)NCCCN4CCOCC4)C(=O)N23)cc1 (stereo partly specified)	12µM*	-23	-16%	2	?	?
COc1ccc(-c2nc(NC(=O)Cn3cnc4c3c(=O)n(C)c(=O)n4C)sc2C)cc1	·	·	·	6	·	·
Cc1ccc(-n2c(Cc3cccs3)nnc2SCC(=O)Nc2ccc(F)c(F)c2)cc1	-10%	3	12%	-3	-18%	-1%
SMILES	TDP1 cell CPT	IL1B secr inh	RORgamma inh	LDHA inh	DT40 TDP1 no CPT	Gal4-VP16 FLuc
CCOC(=O)c1cnn(-c2cc(C)nc3c(-c4ccc(F)cc4)cnn23)c1N	·	·	·	1	·	·
O=C(Cn1nc2c(cc1=O)CCCC2)NCc1ccc(Cl)cc1	16µM*	·	·	-7	18µM*	·
C=CCn1c(C)cc(-c2csc(NC(=O)C3CCN(c4ncnc5sc(C)c(C)c45)CC3)n2)c1C	?	0	·	-8	21µM*	·
O=C(Nc1ccc(Cl)c(S(=O)(=O)N2CCCC2)c1)c1n[nH]c2ccccc12	·	·	·	-9	·	·
CC(=O)N1CCN(C(=O)c2ccc(-n3c(C)ccc3C)cc2)CC1	?	-66*	-20%	-5	-66%	-3%
Cc1ccc(N(CC(=O)N2CCN(c3cc(C)ccc3C)CC2)S(=O)(=O)c2c(C)nn(C)c2C)cc1	21µM*	·	·	0	16µM*	·
CCOC(=O)CNC(=O)CSc1nnc(Cn2c(=O)sc3ccccc32)n1-c1ccccc1C	?	-94*	37%	2	?	-2%
O=C(Cn1c(C(=O)N2CCN(C3CCCC3)CC2)cc2sccc21)c1ccccc1	18µM*	-14	-3%	-1	?	2%
Cc1cccc(NC(=O)c2cc(-c3cc(C)cc(C)c3O)n[nH]2)c1	?	-54*	-11%	-8	?	-23%
Cc1sc2ncnc(N3CCC(C(=O)N(CC(C)C)c4nc5ccccc5s4)CC3)c2c1C	21µM*	12	·	-3	15µM*	·
O=C(NCCC1=CCCCC1)c1cc(S(=O)(=O)N2CCCCC2)ccc1Cl	?	7	·	-1	?	·
COc1ccc(-c2csc(C(O)c3ccc(F)cc3)n2)cc1 (stereo unspecified)	?	19	·	-4	?	·
CC(=O)Nc1ccc(SC2CCCC2)cc1	·	·	·	0	·	·
Cc1ccc(OCCC(=O)Nc2ccc(S(=O)(=O)N3CCCC3)cc2)cc1	?	?	·	-1	15µM*	·
COCCn1c(C)cc(C2=NNC(=NC3CC3)SC2)c1C	?	-3	1.1µM*	-3	?	1.1µM*
CCn1nc(C(=O)NCC2(c3ccccc3)CCC2)c2ccccc2c1=O	·	·	·	-6	·	·
CNC(=S)NNC(=O)c1ccccn1	·	·	·	-3	·	·
Cc1ccc(NC(=O)Nc2c[nH]c(=O)[nH]c2=O)cc1C	·	·	·	1	·	·
CC(C)NC(=O)Nc1ccc2c(c1)C(=O)N([C@@H](C)CO)C[C@@H](C)[C@H](CN(C)Cc1ccccc1)OCCCC[C@H](C)O2	-19%	-12	·	-4	?	·

Screening results from PubChem BioAssay.
